Shown are actives, neighbours in structure and some others; about 2.9% of the full set was active somewhere.
POLK inh – DNA polymerase kappa (human) inhibition; AID 588579; 400,000 tested, 0.53% active; Q9UBT6; purified Pol kappa, fluorescent DNA synthesis assay, 10 min; Potency, µM (titrated, usually from 107 µM), for the others: top-dose activity, negative = inhibition, actives largely listed as inhibitors; further: potency means the concentration at half of the fitted maximal effect; on the % scale 0 is the no-effect control and ±100 the full control effect
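10 nM Pol kappa was preincubated with compounds for 15 min at room temperature. Reaction started with 50 nM (final) substrate. Fluorescence read kinetically at 0 and 10 min.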
Pol eta inh – DNA polymerase eta (human) inhibition. recombinant Pol eta, fluorescent DNA replication assay. 390,000 tested, 1.2% active. Potency, µM (top dose mostly 114 µM), inactives show at the highest dose activity change, negative = inhibition, usual class: inhibitors; further: potency means the concentration at half of the fitted maximal effect; on the % scale 0 is the no-effect control and ±100 the full control effect
Target sequence (Q9Y253 whole entry, looked up): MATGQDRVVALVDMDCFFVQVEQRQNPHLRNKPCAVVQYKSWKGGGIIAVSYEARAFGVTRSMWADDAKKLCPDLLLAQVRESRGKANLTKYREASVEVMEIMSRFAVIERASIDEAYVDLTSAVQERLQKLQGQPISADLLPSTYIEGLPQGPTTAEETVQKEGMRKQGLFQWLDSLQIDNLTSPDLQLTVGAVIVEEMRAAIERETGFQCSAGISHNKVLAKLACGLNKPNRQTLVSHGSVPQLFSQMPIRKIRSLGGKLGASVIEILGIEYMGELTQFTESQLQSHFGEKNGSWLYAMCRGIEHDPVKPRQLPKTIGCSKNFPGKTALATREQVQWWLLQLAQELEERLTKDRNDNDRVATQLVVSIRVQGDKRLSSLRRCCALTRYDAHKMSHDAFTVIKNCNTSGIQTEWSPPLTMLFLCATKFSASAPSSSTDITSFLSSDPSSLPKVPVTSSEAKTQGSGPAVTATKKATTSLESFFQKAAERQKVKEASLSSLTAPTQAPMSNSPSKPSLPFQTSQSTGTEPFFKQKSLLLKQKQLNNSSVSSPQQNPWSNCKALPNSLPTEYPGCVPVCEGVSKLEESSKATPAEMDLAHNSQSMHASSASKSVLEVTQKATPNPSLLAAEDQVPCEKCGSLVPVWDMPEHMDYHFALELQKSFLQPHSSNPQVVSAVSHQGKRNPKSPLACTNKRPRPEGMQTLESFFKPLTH
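Fluorescent replication assay: 50 nM final substrate added after a 15 min room-temperature compound preincubation with 10 nM enzyme. Signal taken at 0 min and again at 10 min.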
ALOX12 inh – blocks human arachidonate 12S-lipoxygenase; Potency, µM (doses to about 108 µM), inactives show at the top dose activity change, negative = inhibition, hits mostly inhibitors; P18054; 580,000 tested, 1.1% active; purified 12hLO, xylenol orange hydroperoxide absorbance; further: potency means the concentration at half of the fitted maximal effect; on the % scale 0 is the no-effect control and ±100 the full control effect
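Hydroperoxide product was detected by ferrous iron/xylenol orange as the 573 to 405 nm absorbance ratio. Arachidonic acid at 40 uM (final) was turned over for 30 min at room temperature by 150 nM human 12hLO, pH 7.0 Hepes buffer, after 15 min compound preincubation.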
Pol beta inh – DNA polymerase beta (human) inhibition; AID 485314; Pol beta primer extension/strand displacement, fluorescence kinetic; Potency, µM (doses to about 114 µM), for inactives: at the top dose activity change, negative = inhibition, hits mostly inhibitors; 340,000 tested, 1.3% active; further: potency means the concentration at half of the fitted maximal effect; on the % scale 0 is the no-effect control and ±100 the full control effect
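Reaction started by 50 nM substrate onto compound-treated Pol beta (10 nM, 15 min preincubation, room temperature); plates read at 0 min and 10 min. Normalized concentration-effect data fitted by four-parameter Hill equation.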
POLI inh – blocks human DNA polymerase iota activity; Q9UNA4; Pol iota fluorescent replication assay, 10 min; Potency, µM (top dose mostly 115 µM), inactives show at the highest dose activity, negative = inhibition, usual class: inhibitors; 390,000 tested, 1% active; further: potency means the concentration at half of the fitted maximal effect
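Pol iota at 10 nM preincubated 15 min with compounds at room temperature; reaction started with fluorescent substrate, 50 nM final. Fluorescence read kinetically at 0 and 10 min; buffer-only wells as negative control.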
PI5P4K alpha inh – PI5P4K alpha (human) kinase inhibition. PI5P4Kalpha enzyme, ADP-Glo luminescence, 60 min; active compounds read low. max response, %. 330,000 tested, 1.2% active; active means max response of -50% or lower; inconclusive means between -30% and -50%; inactive means -30% or higher; further: value at the top dose of about 77 µM; on the % scale 0 is the no-effect control and ±100 the full control effect
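Human PI5P4Kalpha with substrate in 0.038 M HEPES pH 7.4, 0.28 mM EGTA, 0.1% CHAPS, 5% DMSO; reaction started with 5 microM ATP (final), 60 min at room temperature. ADP formed read by ADP-Glo luminescence.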
An asterisk follows results filed as active; ? = inconclusive; nt = not tested or not shown; ! = not active in a repeat; [ ] = another dose, or the depositor's remark. Unless noted, the call rests on the fitted dose curve; in most records, active means well fitted inhibition curve with a large enough effect; inconclusive means small, poorly fitted or top-dose-only effect, or another doubt; inactive means no such curve, though single readings can be large or run the other way.

SMILES	POLK inh	Pol eta inh	ALOX12 inh	Pol beta inh	POLI inh	PI5P4K alpha inh
Cc1ccccc1-n1c(C)cc(/C=C2/C(=N)N3C(c4ccccc4)=CSC3=NC2=O)c1C	-13%	-9%	?	-26%	8%	1
C/C(=N\NC(=O)c1ccc(Br)cc1)C1C(=O)c2ccccc2C1=O	-12%	-17%	-10%[57.4 µM]	22%	8%	nt
O=c1[nH]c(/C=C/c2cccnc2)c([N+](=O)[O-])c(=O)[nH]1	3%	?	-6%	-11%	-21%	-65*
CCCCC/C=C/C=C1/C(=O)C=C[C@@H]1C/C=C\CCCC(=O)O	3.2µM*!	nt	-4%[12.5 µM]	nt	nt	nt
CCCCc1cc(=O)oc2cc(OCC(=O)O)ccc12	nt	nt	-5%	nt	nt	nt
CC(=O)c1ccc(NC2OCC(O)C(O)C2O)cc1 (centres undefined)	nt	nt	37%	nt	nt	nt
Cc1ccc(-n2nc3cc(C)c(NC(=S)NC(=O)/C=C/c4ccco4)cc3n2)cc1	-8%	?	45µM*	50µM*	6%	-20
CC(C)=CC(=O)NCc1ccncc1	nt	nt	-1%	nt	nt	nt
O=C(CCn1cccc1)NCc1ccc2c(c1)OCO2	?	?	-6%	50µM*	?	-27
Cc1sc2nc(SCC(=O)NCc3ccco3)n(C)c(=O)c2c1C	-5%	?	3%	27%	?	-1
C#CCOCCOCCOCCNc1nc(N2CCN(C(=O)Cn3cc(CC(C)O)nn3)CC2)nc(N2CCN(C(=O)[C@H](CCCCN)n3cc(CCC(=O)O)nn3)CC2)n1 (some centres undefined)	14%	-14%	16µM*	?	?	-5
C=CS(=O)(=O)c1c2cc(OC)ccc2nc2ccc(OC)cc12	-22%	?	-27%	nt	28µM*	-18
COC(=O)[C@@H]1Cc2nc[nH]c2CN1Cc1ccc([N+](=O)[O-])cc1	nt	nt	10µM*	nt	nt	nt
COC(=O)c1cc2c(C(F)(F)F)cc(-c3ccccc3)nc2s1	nt	nt	-1%	nt	nt	nt
C/C(=C\C(=O)c1ccc(F)cc1)NCc1ccc2c(c1)OCO2	-2%	5%	40µM*	?	-15%	0
CC1CCN(S(=O)(=O)c2nnc(NC(=O)c3cccc(Br)c3)s2)CC1	-8%	-1%	-19%	1%	-10%	nt
CSc1cccc(NC(=S)N2CCCN(Cc3cccc(Cl)c3)C2)c1	-5%	-24%	35µM*	3%	17%	-5
Cc1ccccc1C(=O)Nc1cccc(NC(=O)CC23CC4CC(CC(C4)C2)C3)c1	nt	nt	-14%	nt	nt	nt
NNC(=O)c1cc2ccccc2cc1O	-19%	-17%	12%	19%	-8%	-52*
Cc1c(Cl)cccc1Nc1n[nH]c(=S)s1	0%	-12%	22µM*	nt	-25%	-88*
NC(=O)[C@@H]1CCNc2c(I)cc([N+](=O)[O-])cc2C(=O)N[C@@H](CO)C(=O)N[C@@H](Cc2ccc(O)cc2)C(=O)N1	nt	nt	nt	3%	nt	nt
CNC(=O)NC(=O)C(C)Sc1cc(C)c2ccccc2n1 (centres undefined)	nt	nt	-3%	nt	nt	nt
CCC1CCCCN1Cc1nc2c(c(=O)n(C)c(=O)n2C)n1CCN1CCOCC1 (centres undefined)	nt	nt	-5%	nt	nt	nt
Cc1ccc2nc(CSc3nnc(N4CCCCC4)n3-c3ccccc3)cn2c1	nt	nt	-26%	nt	nt	nt
CC(C)CCN1CCC(O)(c2csc(CN3CCN(C)CC3)n2)CC1	nt	nt	13%[176 µM]	nt	nt	nt
O=c1[nH]c(/C=C/c2ccccc2)c([N+](=O)[O-])c(=O)[nH]1	-6%	?	-5%	?	?	-76*
COc1cccc(-c2cncnc2Nc2ccccc2)c1	-2%[60.1 µM]	nt	40µM*	nt	nt	nt

High-throughput results (PubChem)
